# Measurements: the supplement of paper PMC3656093
# ± gives the standard deviation of the averaged measurements. Whole data set: some 1,900 compounds, median “CD40L-induced NF-kB luciferase activity, plate-corrected, relative to DMSO (0) and IKK inhibitor VII (-100) controls” near 0.032, cut for the lowest 2% near -26. Only a selection was taken, and the lowest values are over-represented in it overall.
# Tested on: BL2-NFkB-Luc
# Test: CD40L-induced NF-kB luciferase activity, plate-corrected, relative to DMSO (0) and IKK inhibitor VII (-100) controls (% normalized activity); higher = more NF-kB reporter activity (less inhibition)
# Settings: 9.4 µM; stimulus: tCD40L 64 ng/ml; 4.5 h
# Protocol: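 BL2 B cells with a stable NF-kB response-element luciferase reporter (BL2-NFkB-Luc), 384-well. Cells were pre-incubated with compound at 9.4 uM for 1 h at 37 C, then stimulated with 64 ng/ml trimerized CD40L for 4.5 h; luciferase was read with Steady-Glo. Signal was normalised per plate in Genedata (median DMSO neutral control = 0, median IKK inhibitor VII at 50 uM = -100) with Assay Median plate-pattern correction; duplicate plates.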
row,Compound,CD40L-induced NF-kB luciferase activity
1,CN1[C@@H]2CC[C@H]1CC(OC(=O)C1C=Nc3ccccc31)C2 (stereo partly drawn),-2.21 ± 6.7
2,Cc1ccc2c(c1)C1CN(C)CCC1N2C(=O)Nc1cccc(Cl)c1 (stereo not drawn),-6.16 ± 2.1
3,CC(C)C[C@H]1C(=O)N2CCC[C@H]2[C@]2(O)O[C@](NC(=O)[C@@H]3C=C4c5cccc6[nH]c(Br)c(c56)CC4N(C)C3)(C(C)C)C(=O)N12 (stereo partly drawn),3.22 ± 1.5
4,O=C1C=Cc2ccccc2C1=O,4.88 ± 5.5
5,C[C@H]1OC[C@@H](C[N+](C)(C)C)O1,-0.99 ± 1.9
6,CN[C@H](C)[C@H](O)c1ccccc1,-2.12 ± 1.3
7,O=C1CSC2N1CCNC21CCCCC1 (stereo not drawn),-1.57 ± 5.5
8,CC12CN3CC(C)(CN(C1)C3c1cccs1)C2O (stereo not drawn),-2.02 ± 2.9
9,CCCC[N+]1(C)[C@@H]2CC(OC(=O)[C@H](CO)c3ccccc3)C[C@H]1[C@@H]1O[C@@H]12 (stereo partly drawn),-0.479 ± 2.2
10,C[C@]12CCC(=O)C=C1CCC1C2CC[C@@]2(C)C1CC[C@@]2(O)CC#N (stereo partly drawn),-0.607 ± 3.7
11,CCN(CC)C(=O)N[C@H]1C[C@@H]2c3cccc4[nH]cc(c34)C[C@H]2N(C)C1,-15 ± 8.3
12,CC[C@H]1CN2CCc3cc(OC)c(OC)cc3[C@@H]2C[C@@H]1C[C@H]1NCCc2cc(OC)c(OC)cc21,-93.93 ± 0.21
13,CC(C)(C)NCC(O)c1cc(Cl)c(N)c(Cl)c1 (stereo not drawn),-3.51 ± 17
14,COc1ccc(OCC(=O)N2c3ccc(C)cc3C3CN(C)CCC32)cc1 (stereo not drawn),0.261 ± 0.6
15,c1ccc2c3c([nH]c2c1)CNCC3,-0.0865 ± 4.1
16,O=C1C(=O)c2ccccc2-c2ccccc21,-94.61 ± 0.41
17,CCC1(c2ccccc2)C(=O)N(COC)C(=O)N(COC)C1=O,-30.1 ± 1.2
18,COc1ccc(CN2CC3CC(C2)c2cccc(=O)n2C3)cc1OC (stereo not drawn),-5.62 ± 3.4
19,C[C@@H]1O[C@@H](O[C@H]2C[C@@H](O)[C@]3(CO)[C@H]4[C@H](O)C[C@]5(C)[C@@H](C6=CC(=O)OC6)CC[C@]5(O)[C@@H]4CC[C@]3(O)C2)[C@H](O)[C@H](O)[C@H]1O,-78.94 ± 0.33
20,CN(C)[C@@H]1C(=O)C(C(N)=O)C(=O)[C@@]2(O)C(=O)C3C(=O)c4c(O)cccc4[C@@](C)(O)[C@H]3[C@H](O)[C@@H]12 (stereo partly drawn),0.102 ± 0.97
21,CN1C2CCC1CC(OC(=O)c1ccc(Cl)cc1)C2 (stereo not drawn),-2.24 ± 2.5
22,CC12CC[C@H]3[C@@H](CCC4(O)C[C@H](O)CCC34C=NNC(=O)Cc3ccccc3)C1(O)CCC2C1=CC(=O)OC1 (stereo partly drawn),-1.26 ± 0.48
23,CC(C)C[C@H](NC(=O)[C@@H]1CCCN1C(=O)[C@@H](N)Cc1ccc(O)cc1)C(=O)NCC(N)=O,-28.7 ± 4.1
24,CCCC(=O)OCC[N+](C)(C)C,-5.48 ± 4.7
25,c1ccc2c(c1)[nH]c1cnccc12,-5 ± 7.4
26,C[C@@H]1O[C@@H](O[C@H]2C[C@@H](O)[C@]3(CO)[C@H]4[C@H](O)C[C@]5(C)[C@@H](C6COC(=O)C6)CC[C@]5(O)[C@@H]4CC[C@]3(O)C2)[C@H](O)[C@H](O)[C@H]1O (stereo partly drawn),2.54 ± 3.8
27,COc1ccc(CCN2CCC(Nc3nc4ccccc4n3Cc3ccc(F)cc3)CC2)cc1,-4.18 ± 3.9
28,COc1cc([C@@H]2c3cc4c(cc3[C@H](O)[C@H]3COC(=O)[C@H]23)OCO4)cc(OC)c1OC,-50.7 ± 3
